# HP1b binding inh: inhibitors of HP1-beta chromodomain binding to methylated histone tails; AlphaScreen HP1-beta / biotin-H3K9me3 peptide binding; Potency, µM (titrated, usually from 114 µM), hits mostly inhibitors; 390,000 tested, 0.56% active; AID 540317; note: nearly all actives have a fitted effect of over 70% in size
#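 AlphaScreen: HP1-beta (50 nM) preformed 30 min with biotin-H3(1-18)K9me3 peptide (50 nM) in PBS pH 7.4, 0.01% Tween-20. Compound added for 30 min at RT, then streptavidin donor/nickel chelate acceptor beads (10 ug/mL) for 30 min.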
# BAZ2B inh: BAZ2B (human) inhibition; AlphaScreen BAZ2B-H3K14Ac peptide displacement; Potency, µM (highest dose often 114 µM), actives largely listed as inhibitors; 360,000 tested, 4.4% active; AID 504333; note: nearly all actives have a fitted effect of over 60% in size
# Target sequence (Q9UIF8 whole entry, looked up): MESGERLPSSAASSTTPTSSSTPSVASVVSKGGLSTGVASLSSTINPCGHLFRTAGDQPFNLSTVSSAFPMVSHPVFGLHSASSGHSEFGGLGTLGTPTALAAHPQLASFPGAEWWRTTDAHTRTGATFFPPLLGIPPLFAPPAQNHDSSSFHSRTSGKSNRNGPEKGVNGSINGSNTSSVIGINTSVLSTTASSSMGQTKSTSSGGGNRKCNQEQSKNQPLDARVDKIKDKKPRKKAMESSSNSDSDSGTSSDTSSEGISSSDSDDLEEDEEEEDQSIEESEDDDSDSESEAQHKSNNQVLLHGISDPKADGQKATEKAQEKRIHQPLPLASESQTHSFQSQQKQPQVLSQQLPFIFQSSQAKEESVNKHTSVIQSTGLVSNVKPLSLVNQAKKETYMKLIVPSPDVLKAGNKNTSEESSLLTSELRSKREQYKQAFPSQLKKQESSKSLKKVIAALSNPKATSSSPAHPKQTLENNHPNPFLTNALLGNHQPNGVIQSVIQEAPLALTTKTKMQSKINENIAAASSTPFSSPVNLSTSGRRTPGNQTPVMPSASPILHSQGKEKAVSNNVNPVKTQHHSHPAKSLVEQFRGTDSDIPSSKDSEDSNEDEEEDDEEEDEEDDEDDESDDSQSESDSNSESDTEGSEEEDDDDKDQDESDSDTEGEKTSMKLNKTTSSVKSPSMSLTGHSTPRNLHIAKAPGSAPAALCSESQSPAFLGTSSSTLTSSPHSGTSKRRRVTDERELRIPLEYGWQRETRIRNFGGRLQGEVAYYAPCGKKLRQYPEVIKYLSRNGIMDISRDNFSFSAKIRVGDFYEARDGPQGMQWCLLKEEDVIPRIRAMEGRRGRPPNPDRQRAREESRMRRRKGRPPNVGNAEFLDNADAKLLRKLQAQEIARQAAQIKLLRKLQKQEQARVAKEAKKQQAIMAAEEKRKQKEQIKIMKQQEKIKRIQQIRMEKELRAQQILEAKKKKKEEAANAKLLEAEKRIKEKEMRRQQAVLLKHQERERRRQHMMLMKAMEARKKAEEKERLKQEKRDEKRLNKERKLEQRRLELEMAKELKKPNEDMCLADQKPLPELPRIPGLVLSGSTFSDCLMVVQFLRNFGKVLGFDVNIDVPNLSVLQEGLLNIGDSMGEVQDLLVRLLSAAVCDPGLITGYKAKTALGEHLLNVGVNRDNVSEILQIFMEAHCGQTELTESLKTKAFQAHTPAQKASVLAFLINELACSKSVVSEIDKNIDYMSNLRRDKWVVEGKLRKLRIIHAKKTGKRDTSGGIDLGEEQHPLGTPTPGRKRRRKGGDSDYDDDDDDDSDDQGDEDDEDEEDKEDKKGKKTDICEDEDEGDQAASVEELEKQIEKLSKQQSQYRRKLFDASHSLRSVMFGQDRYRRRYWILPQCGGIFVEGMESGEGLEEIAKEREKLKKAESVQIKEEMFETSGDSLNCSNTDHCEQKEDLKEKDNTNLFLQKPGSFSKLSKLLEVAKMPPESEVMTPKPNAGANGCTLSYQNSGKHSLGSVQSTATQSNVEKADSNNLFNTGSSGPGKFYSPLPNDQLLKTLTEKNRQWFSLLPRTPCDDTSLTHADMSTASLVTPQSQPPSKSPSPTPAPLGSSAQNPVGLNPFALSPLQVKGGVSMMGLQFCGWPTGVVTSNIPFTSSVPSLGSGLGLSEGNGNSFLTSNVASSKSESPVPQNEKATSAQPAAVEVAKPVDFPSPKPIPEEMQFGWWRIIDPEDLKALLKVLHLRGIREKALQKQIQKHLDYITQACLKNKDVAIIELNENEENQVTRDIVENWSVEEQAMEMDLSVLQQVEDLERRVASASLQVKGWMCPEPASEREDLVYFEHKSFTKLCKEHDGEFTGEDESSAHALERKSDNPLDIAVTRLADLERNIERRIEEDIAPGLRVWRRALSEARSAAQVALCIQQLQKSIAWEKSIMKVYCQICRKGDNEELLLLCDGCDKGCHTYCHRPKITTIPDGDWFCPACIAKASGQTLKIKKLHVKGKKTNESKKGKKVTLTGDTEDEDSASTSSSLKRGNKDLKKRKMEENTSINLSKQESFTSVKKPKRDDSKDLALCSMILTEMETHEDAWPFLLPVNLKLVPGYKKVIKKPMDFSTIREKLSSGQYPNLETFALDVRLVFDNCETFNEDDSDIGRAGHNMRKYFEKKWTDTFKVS
#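 Complex of BAZ2B and biotin-H3K14Ac (50 nM apiece) forms over 30 min at RT, then faces library compounds up to 110 uM for another 30 min; AlphaScreen beads added, 20 min dark incubation, luminescence read.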
# Six1-Eya2 inh: Six1/Eya2 interaction inhibition | Q15475+O00167 | AlphaScreen GST-Six1/His-Eya2 binding, biochemical; active compounds read low | activity change, % (no concentration beside the values) | 360,000 tested, 0.56% active | AID 651725; in the data active = activity change below about -65%; inconclusive = mostly about -30% to -63%
#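 Six1/Eya2 binding was read as AlphaScreen signal after compounds were pinned into GST-Six1 plus His-tagged Eya2 (5X stock 250/500 nM) in pH 8.0 Tris/NaCl/TCEP buffer, beads added, then incubated 1 h, 37 C, dark.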
# G9a inh: G9a (human) methyltransferase inhibition. Q96KQ7. G9a H3K9 monomethylation, AlphaScreen, 2 h. Potency, µM (series often up to 102 µM), actives largely listed as inhibitors. 350,000 tested, 8.8% active. AID 504332; note: nearly all actives have a fitted effect of over 75% in size
#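 AlphaScreen detection with an anti-monomethyl H3K9 antibody quantified product after a 2 h room-temperature reaction containing 500 nM biotinylated H3K9 peptide, 20 µM SAM and 20 nM enzyme, which had been preincubated 15 min with compound.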
# CtBP-E1A blk: inhibitors of CtBP/E1A interaction; AlphaScreen GST-E1A/His-CtBP binding, 1536-well; active compounds read low; activity change, % (test concentration not listed); 340,000 tested, 0.49% active; in the data active = activity change below about -65%; inconclusive = mostly about -30% to -63%
#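 GST-E1A and His-tagged CtBP (125 nM each as 5X stock) were preincubated with pin-transferred compound for 2 h at 37 °C in the dark, then glutathione donor and nickel acceptor beads were added for 1 h before AlphaScreen reading.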
# JMJD2A Tudor inh: inhibitors of human JMJD2A Tudor domain | O75164 | AlphaScreen JMJD2A-Tudor / H3K4me3 peptide binding | Potency, µM (doses to about 114 µM), hits mostly inhibitors | 390,000 tested, 4.4% active | AID 504339; note: nearly all actives have a fitted effect of over 50% in size
# Hits are given with their value; n = inactive; u = inconclusive; x = no result shown; [ ] = dose if it differs, or a comment. Sampled rows, rich in hits. Any-hit rate of the full collection: about 10%. Unless noted, calls come from the whole dose curve; as a rule, active = well fitted inhibition curve with a large enough effect; inconclusive = small, poorly fitted or top-dose-only effect; inactive = no such curve, though single readings can be large or run the other way.
SMILES,HP1b binding inh,BAZ2B inh,Six1-Eya2 inh,G9a inh,CtBP-E1A blk,JMJD2A Tudor inh
CC(C)c1ccc(NC(=O)C2CCN(S(=O)(=O)c3ccc4c(c3)C(C)(C)C(=O)N4C)CC2)cc1,n,n,n,n,n,n
Cc1ccc(-c2nc(N3CCN(S(=O)(=O)c4ccc(F)cc4)CC3)c3ccc(Cl)cc3n2)cc1,n,x,x,x,x,n
CCN(CC)c1ccc(NC(=O)COc2ccc(N(C)S(=O)(=O)c3cccs3)cc2)cc1,n,10µM,u,7.94µM,u,u
O=S1(=O)N=C(N/N=C/c2ccccn2)c2ccccc21,n,35µM,-88,n,-81,79µM
COc1ccccc1N1CCN(C(=O)Cn2cnc3onc(-c4ccc(F)cc4)c3c2=O)CC1,n,n,x,n,x,n
N#Cc1ccc(OCC(=O)Nc2ccc(N3CCCC3)cc2)cc1,n,n,n,u,x,n
COc1ccc(S(=O)(=O)N2CCOCC2)cc1NC(=O)Cc1cccs1,n,n,n,n[2.33 µM],n,n
CN(C)c1ccc(C2C3C(=O)NC(=O)C3ON2c2ccc(Cl)cc2)cc1 (stereo not given),n,50.1µM,n,u,n,56.2µM
CCOC(=O)C1=C(N)n2c(s/c(=C\c3ccco3)c2=O)=C(C(=O)OCC)C1c1ccco1 (stereo not given),n,7.94µM,n,u,n,u
Cn1c(CC2C(=O)Nc3ccc(Br)cc32)nc2ccccc2c1=O (stereo not given),n,n,u,50µM,n,n
O=C(C[n+]1ccccc1)N/N=C/c1cc(Br)ccc1O,n,10µM,-88,n,n,22µM
COc1cccc(-c2sc3cc(OC)c(OC)cc3c2-c2ccc(OCCN3CCCCC3)cc2)c1,u,x,n,x,u,31.6µM
COc1ccc2c(c1)C(=NN)c1cc(OC)ccc1-2,n,40µM,n,u,n,56µM
COc1cccc(NC(=O)C2C3C=CC4(O3)C2C(=O)N(CCCN2CCC(C)CC2)C4C(=O)NC2CCCCC2)c1 (stereo not given),n,n,n,45µM,n,n
Cc1ccc(S(=O)(=O)NNC(=O)C(=O)NNc2ccccn2)cc1,n,u,-88.2,n[2.33 µM],-92.6,n
COc1ccc(-n2nnnc2SC(C)C(=O)NCC(=O)Nc2ccc(F)c(F)c2F)cc1 (stereo not given),n,n,n,39.8µM,n,n
Cc1ccc([N+](=O)[O-])cc1S(=O)(=O)N1CCn2cccc2C1c1ccccc1 (stereo not given),n,u,x,u,x,u
O=C(/C=C/c1ccco1)Nc1cccnc1Cl,n,n,n,79µM,x,n
CCOC(=O)c1c(NC(=O)c2cc(-c3cccc(O)c3)on2)sc(C(C)=O)c1C,n,u,n,u,n,n
Cc1ccc(F)cc1NCC(=O)Nc1ccc(Cl)cc1F,n,n,n,n,n,n
Cc1ccc(S(=O)(=O)c2nc(-c3cccs3)oc2SCC(N)=O)cc1,n,n,n,u,n,n
CCN(CC)c1ccc(C(=S)NC2CCCCC2)cc1,32µM,22µM,u,n,n,u
C/C=C/Cn1c(SC)nc2c1c(=O)[nH]c(=O)n2C,n,n,n,8.9µM,n,n[11.4 µM]
COc1ccccc1C(C(=O)NCc1ccc(F)cc1)N(C(=O)c1csnn1)C1CC1 (stereo not given),n,n,n,n,n,n
CC1=C(c2ccc(C(C)C)cc2)S(=O)(=O)N=C1N1CCN(c2ccccc2F)CC1,n,n,x,u,x,n
SMILES,HP1b binding inh,BAZ2B inh,Six1-Eya2 inh,G9a inh,CtBP-E1A blk,JMJD2A Tudor inh
COc1ccc(NC(=O)c2ccc(-c3nc(COc4ccccc4)c(C)o3)cc2)cc1,n,n,x,n,x,n
O=C1C=CC(=O)N1c1ccc2c(c1)Cc1cc(F)ccc1-2,n,x,n,x,n,n
CCOC(=O)C1=C(C)NC(=S)NC1c1ccco1 (stereo not given),n,n,n,50.1µM,n,u
N#Cc1c(-c2ccccc2Cl)noc1/C=C/Nc1ccc(C(=O)O)cc1,n,u,n,u,n,n
CC12CCC(C(=O)NCc3ccccn3)(OC1=O)C2(C)C (stereo not given),n,79µM,n,u,n,u
CCc1ccc(-n2c(N3CCN(c4cccc(C)c4C)CC3)nc3ccccc3c2=O)cc1,n,x,x,n,x,n
Cc1noc(C)c1C(=O)NCCc1c(C)[nH]c2ccccc12,n,n,n,n,n,n
CCC(C)NCCOCCOc1cc(C)c(Cl)c(C)c1 (stereo not given),u,79µM,n,u,n,4µM
Cc1ccccc1C(=O)N1CCc2c([nH]c3ccccc23)C1C(F)(F)F (stereo not given),u,u,n,u,n,n
CCOC(=O)c1c(C)n(C)c2ccc(O)c(CN(C)C)c12,n,n,n,u,n,n
CC(=O)Nc1ccc2c(O)cc(S(=O)(=O)O)cc2c1,u,x,n,x,n,u
Cc1ccc(S(=O)(=O)NCC(=O)OCC(=O)c2cc(C)n(-c3ccccc3)c2C)cc1,n,u,n,u,n,n
CCOC(=O)C1=C(C)N=c2s/c(=C/c3ccc(OCC(=O)O)cc3)c(=O)n2C1c1ccc(SC)cc1 (stereo not given),x,35µM,x,x,x,x
O=C(O)c1cc(S(=O)(=O)O)ccc1O,n,u,n,u,n,u
CCOc1ccc(NC(=O)c2cc(S(=O)(=O)NC3CCCC3)ccc2F)cc1,n,n,x,n,x,n
O=C1C=CC(=O)N1c1ccc2ccccc2c1,u,x,n,x,n,18µM
CN(C)c1ccc(S(=O)(=O)c2ccc(Cl)cc2)cc1,n,n,n,n,n,n
CSc1nnc(-c2ccc(NC(N)=S)cc2)o1,n,n,n,n,x,n
Cc1cccc(OCc2n[nH]c(=S)n2C2CCCCC2)c1,n,n,n,1.8µM,n,u
Cc1ccc(/C=C/C2=Cc3c(sc(NC(=O)CSc4n[nH]c(N)n4)c3C#N)C(C)(C)C2)o1,x,u,x,8.9µM,x,x
CCc1ccc(-n2nc(C)c3c(C)cc(=O)n(CC(=O)Nc4ccccc4C(=O)OC)c32)cc1,n,n,x,n,x,n
Cn1c(SCC(=O)c2ccc3c(c2)OCCO3)nnc1C1CC1,n,n,n,22.4µM,n,n
O=C(CSc1nc2c([nH]c3ccccc32)c(=O)n1-c1ccccc1)N1CCCc2ccccc21,n,n,x,n,x,n
CCCCNC(=O)c1c(C)oc2ncn(CC(C)C)c(=O)c12,n,n,x,n,x,n
N#Cc1cc2cc3c(cc2nc1NCCNC(=S)NCCCN1CCOCC1)OCO3,n,n,u,n,u,n
SMILES,HP1b binding inh,BAZ2B inh,Six1-Eya2 inh,G9a inh,CtBP-E1A blk,JMJD2A Tudor inh
COc1ccc(-c2cc(C(=O)Oc3cccc(C)c3)c3ccccc3n2)cc1,n,n,x,n,x,n
Cc1cccc(NC(=O)Nc2nnc(N(C)Cc3ccccc3)s2)c1,n,n,x,n,x,n
COc1ccc(C2C(C#N)=C(C)NC3=C2C(=O)c2ccccc23)cc1 (stereo not given),n,u,n,u,n,u
Cc1[nH]nc2c1C(c1ccccc1F)CC(=O)N2 (stereo not given),n,n,n,n[2.33 µM],n,n
N#CCCN(C(=S)Nc1ccc(S(=O)(=O)N2CCOCC2)cc1)c1ccccc1F,n,n,n,45µM,n,n
O=S(=O)(/N=C/c1c(O)ccc2ccccc12)c1cccs1,x,n,x,1.4µM,x,x
